Results filed as inconclusive are left out. Calls of active or inactive are those of the source. Calls follow the shape of the dose curve; as a rule, active = well fitted cell-killing curve with a large enough effect; inconclusive = small, poorly fitted or top-dose-only effect, or effect the other way; inactive = flat fitted curve, though single readings scatter.
What was measured:
Assay in all cases: Primary qHTS to identify gynecologic anti-cancer compounds using libraries of approved drugs and bioactive compounds (AID 1345084); also: nearly all actives have a fitted effect of over 55% in size
[1] = test system: C33A; conditions: Gynecologic cancer cell panel viability, ATPlite luminescence, 48 h; series mostly up to 57.5 µM
In short: (§1)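 Cells, 1,000 per well, plated 16 h, then exposed 48 h at 37 C to compounds. Viability by ATPlite luminescence after 15 min at room temperature.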

[2] = test system: CAOV3; conditions: Gynecologic cancer cell panel viability, ATPlite luminescence, 48 h; series mostly up to 57.5 µM
In short: as §1

[3] = test system: CASKI; conditions: Gynecologic cancer cell panel viability, ATPlite luminescence, 48 h; series mostly up to 57.5 µM
In short: as §1

[4] = test system: Es-2; conditions: Gynecologic cancer cell panel viability, ATPlite luminescence, 48 h; series mostly up to 57.5 µM
In short: as §1

[5] = test system: HeLa; conditions: Gynecologic cancer cell panel viability, ATPlite luminescence, 48 h; series mostly up to 57.5 µM
In short: as §1

[6] = test system: Hek293T; conditions: Gynecologic cancer cell panel viability, ATPlite luminescence, 48 h, control line for the selectivity index; series mostly up to 57.5 µM
In short: as §1

[7] = test system: OV90; conditions: Gynecologic cancer cell panel viability, ATPlite luminescence, 48 h; series mostly up to 57.5 µM
In short: as §1

[8] = test system: JEG-3; conditions: Gynecologic cancer cell panel viability, ATPlite luminescence, 48 h; series mostly up to 57.5 µM
In short: as §1

[9] = test system: PA-1; conditions: Gynecologic cancer cell panel viability, ATPlite luminescence, 48 h; series mostly up to 57.5 µM
In short: as §1
% is scaled to controls: 0 for no effect and ±100 for the full control effect; potency is read from the fitted curve at half-maximal effect.

C=C1C(=O)O[C@@H]2/C=C(\C)CC/C=C(\C)CC[C@@H]12
inactive: Potency [1] | Potency [2] | Potency [3] | Potency [4] | Potency [5] | Potency [6] | Potency [7]

Cn1ncc(Cl)c1-c1cc(C(=O)N[C@H](CN)Cc2ccc(F)c(F)c2)oc1Cl
active: Potency [1] 2.24 µM | Potency [3] 3.98 µM | Potency [7] 14.1 µM
inactive: Potency [2] | Potency [4] | Potency [5] | Potency [8]

O=C(N[C@@H]1CCCc2c1cnn2-c1ccc(F)cc1F)c1ccccn1
inactive: Potency [1] | Potency [2] | Potency [3] | Potency [4] | Potency [5] | Potency [7] | Potency [9]

CC(=O)C1(C)CCC2C3C=C(C)C4=CC(=O)CCC4(C)C3CCC21C (centres undefined)
inactive: Potency [1] | Potency [2] | Potency [3] | Potency [4] | Potency [8] | Potency [7]
active: Potency [5] 14.1 µM

Nc1nccc(-c2c(-c3ccc(F)cc3)ncn2C2CCCCC2)n1
inactive: Potency [1] | Potency [2] | Potency [3] | Potency [4] | Potency [5] | Potency [8]

CC(=O)OC1CCC2(C)C(CCC3(C)C2CC=C2C4C(C)C(C)CCC4(C)CCC23C)C1(C)C(=O)O (centres undefined)
inactive: Potency [1] | Potency [2] | Potency [3] | Potency [4] | Potency [5] | Potency [6] | Potency [7] | Potency [9]

COc1nc2ccc(Br)cc2cc1[C@@H](c1ccccc1)[C@@](O)(CCN(C)C)c1cccc2ccccc12
inactive: Potency [1] | Potency [2] | Potency [3] | Potency [4] | Potency [5] | Potency [8] | Potency [7] | Potency [9]

COc1cccc(NCCC2(c3ccccc3)CC(C)(C)OC(C)(C)C2)c1
inactive: Potency [1] | Potency [2] | Potency [3] | Potency [4] | Potency [5] | Potency [6] | Potency [7] | Potency [9]

COc1ccc2[nH]c(=O)c3c(c2c1)OC(C)(C)C=C3
inactive: Potency [1] | Potency [2] | Potency [3] | Potency [4] | Potency [5] | Potency [8] | Potency [7] | Potency [9]

CC(O)C(C)n1ncn(-c2ccc(N3CCN(c4ccc(OCC5COC(Cn6cncn6)(c6ccc(Cl)cc6Cl)O5)cc4)CC3)cc2)c1=O (centres undefined)
inactive: Potency [1] | Potency [2] | Potency [3] | Potency [4] | Potency [5] | Potency [6] | Potency [9]

Fc1ccc(N2CCCCC2)c(NC(=S)c2ccncc2)c1
inactive: Potency [1] | Potency [2] | Potency [3] | Potency [4] | Potency [5] | Potency [8] | Potency [7] | Potency [9]

CN(C)C(=O)Nc1cccc(-c2ccc(N(C)C)cc2)c1
inactive: Potency [1] | Potency [2] | Potency [3] | Potency [4] | Potency [5] | Potency [8] | Potency [7] | Potency [9]

O=C(NO)c1ccc(CC(=O)N(CCO)c2ccccc2)cc1
inactive: Potency [1] | Potency [2] | Potency [3] | Potency [4] | Potency [5] | Potency [6] | Potency [7]

CCOC(=O)C1=Cc2ccc(C(F)(F)C(F)(F)F)cc2N=C(N)C1
inactive: Potency [1] | Potency [2] | Potency [3] | Potency [4] | Potency [5] | Potency [6] | Potency [7] | Potency [9]

CCCc1cc2c(N3CCN(C4=NCC(C)(C)S4)CC3)ncnc2s1
inactive: Potency [1] | Potency [2] | Potency [3] | Potency [4] | Potency [5] | Potency [8] | Potency [9]

CCC(C(C)O)n1ncn(-c2ccc(N3CCN(c4ccc(OCC5COC(Cn6cncn6)(c6ccc(F)cc6F)C5)cc4)CC3)cc2)c1=O (centres undefined)
inactive: Potency [1] | Potency [2] | Potency [3] | Potency [4] | Potency [5] | Potency [8] | Potency [7] | Potency [9]

C=C1C(=O)O[C@@H]2[C@H]1CC[C@H](C)[C@]1(CCC(=O)O1)C2(C)O (some centres undefined)
inactive: Potency [1] | Potency [2] | Potency [3] | Potency [4] | Potency [5] | Potency [8] | Potency [7] | Potency [9]

O=c1cc(NCCCN[C@@H]2CCOc3c(Br)cc(Br)cc32)[nH]c2ccsc12
inactive: Potency [1] | Potency [2] | Potency [3] | Potency [4] | Potency [5] | Potency [8] | Potency [7] | Potency [9]

C=CC(C)(C)C12CC3C(=O)N4C(CC5(C(C)(C)C=C)c6ccccc6NC45)C(=O)N3C1Nc1ccccc12 (centres undefined)
inactive: Potency [1] | Potency [2] | Potency [3] | Potency [4] | Potency [5] | Potency [6] | Potency [7] | Potency [9]

CC(=O)OC1C(OC(=O)c2ccccc2)C2C(=C(C)CCC2(C)C)C23CCC(C)(C2)C(=O)CC13 (centres undefined)
inactive: Potency [1] | Potency [2] | Potency [3] | Potency [4] | Potency [5] | Potency [8] | Potency [9]

NC(=O)N1CCC(CC(=O)N2CCC(C3c4ncc(Br)cc4CCc4cc(Cl)cc(Br)c43)CC2)CC1 (centres undefined)
inactive: Potency [1] | Potency [2] | Potency [3] | Potency [4] | Potency [5] | Potency [8] | Potency [9]

C[C@@H]1O[C@@H](O[C@H]2[C@@H](OC(=O)[C@]34CCC(C)(C)CC3C3=CCC5[C@@]6(C)C[C@H](O)[C@H](O[C@@H]7O[C@H](CO)[C@@H](O)[C@H](O)[C@H]7O[C@@H]7OC[C@@H](O)[C@H](O)[C@H]7O)[C@@](C)(C(=O)O)C6CC[C@@]5(C)[C@]3(C)CC4)OC[C@H](O)[C@@H]2O)[C@H](O)[C@H](O)[C@H]1O[C@@H]1OC[C@@H](O)[C@H](O)[C@H]1O (some centres undefined)
inactive: activity change, negative = cytotoxicity [1] -27.4% [at 6.55 µM] | activity change, negative = cytotoxicity [2] 2.23% [at 6.55 µM] | activity change, negative = cytotoxicity [3] -11.2% [at 6.55 µM] | activity change, negative = cytotoxicity [4] 4.6% [at 6.55 µM] | activity change, negative = cytotoxicity [5] -12.9% [at 6.55 µM] | activity change, negative = cytotoxicity [6] -3.38% [at 6.55 µM] | activity change, negative = cytotoxicity [9] -26.7% [at 6.55 µM]
